S1P4 antagonist: antagonists of human S1P4 receptor. O95977. S1P4-expressing cells, antagonist mode, reporter read-out. inhibition, % at 4.98 µM. hit rate 0.26% among 220,000. AID 1510; in the data active = inhibition above about 29%
S1P3 antagonist: blocks the human S1P3 receptor | inhibition, % at 4.98 µM | CHO S1P3 NFAT-BLA reporter, FRET fluorescence, antagonist mode | Q99500 | hit rate 0.27% among 170,000 | AID 485;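 active = inhibition above the plate cutoff, the mean inhibition of test wells on that plate plus 3 SD, cut at about 28% in these data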;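 note: cells challenged with S1P at its EC80 of 0.8 µM; blue over green emission ratio from cleaved BLA substrate after 4 h stimulation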
ROMK primary: modulators of human ROMK potassium channel; Tet-inducible ROMK, thallium flux fluorescence; actives lie on both sides; hit rate 2% among 130,000; AID 1918; B-score at 10 µM; P48048;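 active = signal ratio slope over the read window, or its plate-corrected B-score, at least 3 SD from the plate mean, either direction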;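 note: B-score of the F/F0 ratio slope over 7 to 12 s after thallium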
Target sequence (P48048 whole entry, looked up): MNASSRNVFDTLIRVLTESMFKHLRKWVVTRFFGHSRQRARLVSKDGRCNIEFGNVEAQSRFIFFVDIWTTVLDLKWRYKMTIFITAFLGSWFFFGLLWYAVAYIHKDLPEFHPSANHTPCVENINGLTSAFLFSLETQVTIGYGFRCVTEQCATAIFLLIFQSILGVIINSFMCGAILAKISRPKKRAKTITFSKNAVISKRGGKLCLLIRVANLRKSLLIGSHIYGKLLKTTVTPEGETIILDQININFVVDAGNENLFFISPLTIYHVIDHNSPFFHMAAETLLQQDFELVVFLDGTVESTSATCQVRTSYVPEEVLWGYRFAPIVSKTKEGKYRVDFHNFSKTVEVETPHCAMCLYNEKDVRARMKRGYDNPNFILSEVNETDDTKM
S1P4 agonist: agonists of human S1P4 receptor. activation, % at 4.98 µM. hit rate 0.35% among 220,000. O95977. S1P4-expressing cell line, agonist reporter assay; in the data active = activation above about 11%
Cl transport mod: KCC2 (human) Cl- transport modulation; hit rate 2.2% among 190,000; KCC2 cells, thallium flux FluoZin-2 fluorescence; B-score of Tl+ flux slope (higher = more flux/activation; lower = inhibition) at 10 µM; Q9H2X9;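 active = thallium flux slope and its plate-corrected score both differing from the plate sample mean at a set confidence after two filtering rounds, in either direction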;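 note: slope of fluorescence scaled to starting intensity during 10 to 20 s after thallium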
RAM inhibit: blocks the yeast RAM network | inhibition, % at 50 µM | hit rate 1.8% among 190,000 | S. cerevisiae dse1pr::URA3 reporter, 5-FOA growth OD615, 2 d; analog-sensitive cbk1-as2 kinase mutant strain;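 active = inhibition above a set limit, 3 SD over mean compound inhibition, cut at about 8.4% in these data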;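 note: inhibition rescues growth on 5-FOA so higher OD means more RAM inhibition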
Numbers stand for hits; - = inactive; . = no result given. Sampled rows, rich in hits. Any-hit rate of the full collection: about 5.1%.

SMILES	S1P4 antagonist	S1P3 antagonist	ROMK primary	S1P4 agonist	Cl transport mod	RAM inhibit
Cc1ccc(/C=N/NC(=S)N2CCOCC2)cc1	-	-	-	-	32	-
O=C(NNc1ncc(C(F)(F)F)cc1Cl)c1c(Cl)cccc1Cl	-	.	.	-	3.76	-
COC(=O)c1ccc(-n2cc(-c3ccc(OC)cc3)[nH]c2=S)cc1	-	-	-	-	8.83	-
COc1ccc(-c2nc(=S)c3c([nH]2)Oc2ccc(C)cc2C3)cc1O	-	-	-	-	-	-
CC(C)c1ccc(NC(=O)c2sccc2-n2cccc2)cc1	-	-	-	-	-	8.6
Cc1ccc(NC(=O)Cn2cc(S(=O)(=O)c3ccc(F)cc3)c(=O)c3cc(F)ccc32)cc1	-	-	-	-	-	8.5
Cc1sc2nc(C3CC3)nc(SCC(=O)N3CC(=O)Nc4ccccc43)c2c1C	-	.	.	-	12	-
O=C(Cc1c(Sc2ccccc2)c2ccccc2n1Cc1ccccc1)NCCO	-	-	-	-	-	-
CCN1CCN(c2ccc(NC(=O)CCc3c(C)nc4c(-c5ccc(F)cc5)c(C)nn4c3C)cc2)CC1	-	-	-	-	-	-
O=C(O)c1nnn(-c2cccc(C(F)(F)F)c2)c1-c1ccccc1	-	-	.	-	-	.
Cc1cc(O)ccc1N/C=C/c1onc(C)c1[N+](=O)[O-]	-	-	-	-	-	-
O=c1oc(-c2ccc(Cl)c(Cl)c2)nn1-c1ccc(C(F)(F)F)cn1	-	-	.	-	-	.
Cc1ccccc1-c1ccc(=O)n(CC(=O)Nc2ccc(-n3cnnn3)cc2)n1	-	-	.	-	-	.
CCOC(=O)C1=CN(Cc2ccc(OC)cc2)C=C(C(=O)OCC)C1c1cccs1	-	-	-	-	-	10.2
CC(=O)Nc1ccc(NC(=O)CSc2nnc(-c3ccccc3)n2Cc2ccc3c(c2)OCO3)cc1	-	.	.	-	-	8.6
CCCN(CCC)CCNC(=O)C1c2ccccc2C(=O)N2CCc3ccccc3C12 (centres undefined)	-	-	-	-	-	-
O=C(OCc1cccc2ccccc12)C1CC(=O)N(c2ccccc2)C1 (centres undefined)	-	.	.	-	.	11
O=C(Cc1cccs1)Nc1ccccn1	-	-	.	-	-	-
COc1ccccc1NC(=S)NNC(=O)c1c(Cl)c(C)nn1C	-	.	-	-	-	-
CCN1C(=O)C(CC(=O)Nc2ccc(Br)cc2)N(CCCc2ccccc2)C1=S (centres undefined)	-	.	.	-	-	10.9
O=C(c1cccs1)n1nc(-c2ccccc2)nc1NCc1ccc(F)cc1	-	.	.	-	-	8.6
CN=C(C)/C(C(=O)OC)=C(/O)c1c(F)cccc1F	-	-	.	-	.	.
COc1ccc(CCNC(=S)NCc2cccs2)cc1OC	-	-	-	-	-	-
Cc1nn(-c2ccccc2)nc1C(=O)NN	-	-	.	-	.	.
CCc1nnc(NC(=O)CSc2nnc(-c3ccccc3O)n2-c2ccc(C)cc2C)s1	-	-	.	-	-	8.5
SMILES	S1P4 antagonist	S1P3 antagonist	ROMK primary	S1P4 agonist	Cl transport mod	RAM inhibit
O=C(c1ccccc1)c1ccc2nc(-c3ccc(NC(=O)c4ccccc4Br)cc3)[nH]c2c1	-	.	-	-	-	8.7
CCOC(=O)C(C)(C)N(Cc1ccc(Cl)cc1)S(=O)(=O)c1ccc(Cl)c([N+](=O)[O-])c1	-	-	-	-	-	9.4
CCOC(=O)c1c(NC(=S)NCCc2ccccc2)sc2c1CC(C(C)C)OC2 (centres undefined)	-	-	.	-	8.93	-
Cc1nnc(SCc2ccccc2)nc1/C=C/NOCc1ccc(Cl)cc1Cl	-	.	-	-	.	8.5
CN(C)c1ccc(N=Nc2ccccc2C(=O)OCC(=O)N(C)c2ccccc2)cc1	-	-	.	-	-	10.3
Cc1ccccc1NC(=O)C(=Cc1ccc(C(=O)O)cc1)C(=O)Nc1ccccc1C	-	-	-	-	-	11
CCOC(=O)Cc1csc(NC(=O)Cc2ccc(Cl)cc2)n1	-	-	.	-	-	.
CCC(CO)N=C1CC(C)(C)CC(=O)/C1=C(/O)CCCN1C(=O)c2ccccc2C1=O (centres undefined)	-	-	-	-	-	-
COc1cccc(C(=O)NC(=S)N2CCN(c3ccc(C(F)(F)F)cc3[N+](=O)[O-])CC2)c1	-	-	.	-	8.8	-
CCCCCC(=O)Nc1nc(C)c(-c2csc(Nc3ccccc3OC)n2)s1	-	.	.	-	-	-
CCOC(=O)c1c(C)[nH]c(C)c1C(=O)CSc1nc2ccccc2c(=O)n1-c1ccccc1C	-	-	-	-	-	9.7

Compound activity: PubChem BioAssay, several laboratories
